Assay outcomes: PubChem, National Center for Advancing Translational Sciences (NCATS)
Shown are actives, neighbours in structure and some others; about 2.8% of the full set was active somewhere.
Pol beta inh = blocks human DNA polymerase beta activity | P06746 | Pol beta primer extension/strand displacement, fluorescence kinetic | Potency, µM (series often up to 114 µM), without a hit: top-dose activity change, negative = inhibition, hits mostly inhibitors | hit rate 1.3% among 340,000; further: potency means the concentration at half of the fitted maximal effect; on the % scale 0 is the no-effect control and ±100 the full control effect
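Pol beta (10 nM) and compounds were preincubated 15 min at room temperature, then 50 nM substrate (final) started primer extension/strand displacement. Reads were taken at 0 and 10 min; concentration-response data were fitted to a four-parameter Hill equation.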
POLI inh = DNA polymerase iota (human) inhibition; Pol iota fluorescent replication assay, 10 min; Potency, µM (series often up to 115 µM), for inactives: at the top dose activity, negative = inhibition, actives largely listed as inhibitors; hit rate 1% among 390,000; AID 588590; further: potency means the concentration at half of the fitted maximal effect
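Pol iota at 10 nM preincubated 15 min with compounds at room temperature; reaction started with fluorescent substrate, 50 nM final. Fluorescence read kinetically at 0 and 10 min; buffer-only wells as negative control.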
WRN helicase inh = inhibitors of human WRN helicase | Q14191 | WRN helicase unwinding, fluorescent forked duplex, kinetic | Potency, µM (titrated, usually from 114 µM), for the others: at the highest dose activity change, negative = inhibition, hits mostly inhibitors | hit rate 0.46% among 360,000; further: potency means the concentration at half of the fitted maximal effect; on the % scale 0 is the no-effect control and ±100 the full control effect; nearly all actives have a fitted effect of over 55% in size
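Kinetic red-fluorescence monitoring (525/598 nm) tracks WRN helicase activity after 100 nM fluorophore-quencher forked duplex and 2 mM ATP are added to 20 nM enzyme pretreated 15 min at room temperature with compound.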
Pol eta inh-1 = DNA polymerase eta (human) inhibition. Q9Y253. recombinant Pol eta, fluorescent DNA replication assay. Potency, µM (series often up to 114 µM), inactives show at the top dose activity change, negative = inhibition, hits mostly inhibitors. hit rate 1.2% among 390,000; further: potency means the concentration at half of the fitted maximal effect; on the % scale 0 is the no-effect control and ±100 the full control effect
Target sequence (Q9Y253 whole entry, looked up): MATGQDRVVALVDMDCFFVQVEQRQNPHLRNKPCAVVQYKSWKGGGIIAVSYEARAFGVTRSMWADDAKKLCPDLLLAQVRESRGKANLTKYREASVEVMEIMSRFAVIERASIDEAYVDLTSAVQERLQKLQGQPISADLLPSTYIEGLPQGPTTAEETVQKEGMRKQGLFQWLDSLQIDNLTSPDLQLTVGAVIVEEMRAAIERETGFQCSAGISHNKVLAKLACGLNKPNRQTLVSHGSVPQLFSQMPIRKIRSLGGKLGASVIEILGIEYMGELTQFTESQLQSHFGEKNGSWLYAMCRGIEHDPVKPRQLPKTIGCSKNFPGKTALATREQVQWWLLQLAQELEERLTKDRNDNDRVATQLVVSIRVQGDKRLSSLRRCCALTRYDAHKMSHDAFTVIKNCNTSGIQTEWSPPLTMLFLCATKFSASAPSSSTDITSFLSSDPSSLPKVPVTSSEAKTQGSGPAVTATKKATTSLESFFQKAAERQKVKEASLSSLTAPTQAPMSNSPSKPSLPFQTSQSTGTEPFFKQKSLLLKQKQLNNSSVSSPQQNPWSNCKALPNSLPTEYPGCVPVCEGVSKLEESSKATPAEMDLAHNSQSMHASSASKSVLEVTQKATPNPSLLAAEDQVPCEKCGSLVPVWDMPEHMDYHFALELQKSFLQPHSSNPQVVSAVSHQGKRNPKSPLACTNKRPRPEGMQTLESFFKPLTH
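Pol eta (10 nM) was preincubated with compounds for 15 min at room temperature, after which fluorescent replication substrate (50 nM final) was added to start the reaction. Fluorescence was read kinetically at 0 and 10 min.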
Pol kappa inh-1 = inhibitors of human DNA polymerase kappa; Q9UBT6; purified Pol kappa, fluorescent DNA synthesis assay, 10 min; Potency, µM (titrated, usually from 107 µM), without a hit: top-dose activity, negative = inhibition, most hits filed as inhibitors; hit rate 0.53% among 400,000; further: potency means the concentration at half of the fitted maximal effect; on the % scale 0 is the no-effect control and ±100 the full control effect
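Inhibition of 10 nM Pol kappa is measured by a fluorescent read-out at 0 and 10 min following addition of 50 nM substrate (final), with a 15-min room-temperature compound preincubation.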
PI5P4Ka inh = blocks human PI5P4K alpha kinase activity; PI5P4Kalpha enzyme, ADP-Glo luminescence, 60 min; hits give low values; max response, %; hit rate 1.2% among 330,000; AID 652105; active means max response of -50% or lower; inconclusive means between -30% and -50%; inactive means -30% or higher; further: value at the top dose of about 77 µM; on the % scale 0 is the no-effect control and ±100 the full control effect
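Human PI5P4Kalpha with substrate in 0.038 M HEPES pH 7.4, 0.28 mM EGTA, 0.1% CHAPS, 5% DMSO; reaction started with 5 microM ATP (final), 60 min at room temperature. ADP formed read by ADP-Glo luminescence.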
GALK confirm = galactokinase (human) inhibition, confirmation; shares compounds with Pol eta inh-1; purified GALK, Kinase-Glo ATP depletion luminescence; Potency, µM (series often up to 115 µM), without a hit: at the highest dose activity, negative = inhibition, hits mostly inhibitors; hit rate 70% among 150
Redox cycling = redox cycling activity in phenol red-HRP assay; Potency, µM (doses to about 115 µM), for the others: at the highest dose activity change, negative = H2O2 signal, hits mostly inhibitors; shares compounds with Pol eta inh-1; AID 2035; Phenol red-HRP H2O2 redox cycling, absorbance 600 nm; hit rate 40% among 150
HEK293 viability = counter-screen for GALK inhibitors: HEK293 cell cytotoxicity | shares compounds with Pol eta inh-1 | HEK-293 viability, ATP luminescence (CellTiter-Glo), 24/48 h | Potency, µM (highest dose often 46.1 µM), inactives show top-dose activity change, negative = cytotoxicity, actives largely listed as inhibitors | hit rate 10% among 170 | AID 2547; further: potency means the concentration at half of the fitted maximal effect; on the % scale 0 is the no-effect control and ±100 the full control effect
Pol kappa inh-2 = Pol kappa (human) inhibition, cherry-pick confirmation | shares compounds with Pol eta inh-1 | purified Pol-kappa, fluorescent strand-displacement substrate | Potency, µM, hits mostly inhibitors | hit rate 76% among 920; further: potency means the concentration at half of the fitted maximal effect
Pol eta inh-2 = confirmation of human DNA polymerase eta inhibitors | AID 720502 | hit rate 64% among 2,600 | Potency, µM, usual class: inhibitors | Pol eta primer extension, TAMRA/BHQ fluorescence, 10 min | shares compounds with Pol eta inh-1; further: potency means the concentration at half of the fitted maximal effect
* marks the source's active call; other numbers are inactive results; ? = inconclusive; nt = no result shown; [ ] = another dose, or the depositor's remark. Unless noted, the call rests on the fitted dose curve; in most records, active means well fitted curve in the direction sought with a large enough effect; inconclusive means small, poorly fitted or top-dose-only effect, or another doubt; inactive means no such curve, though single readings can be large; an effect the other way counts as inactive or inconclusive.

SMILES | Pol beta inh | POLI inh | WRN helicase inh | Pol eta inh-1 | Pol kappa inh-1 | PI5P4Ka inh | Pol eta inh-2 | others
N#CCc1ccc(NC(=O)/C=C/c2ccc([N+](=O)[O-])o2)cc1 | ? | 45µM* | ? | 20µM* | ? | -59* | ?
COc1cccc(/C=C2/C(=O)NN(c3ccccc3)C2=O)c1 | 6% | 108% | -27% | 3% | -10% | -25 | nt
CC1=NOC(=O)/C1=C\c1ccc(-c2ccc(Br)cc2C(=O)O)o1 | 13µM* | ? | 50µM* | 40µM* | 79µM* | -22 | nt | Pol kappa inh-2=34*
O=C(CSCc1ccccc1)N1CCN(S(=O)(=O)c2ccc(F)cc2)CC1 | -13% | 21% | -3% | 5% | 1% | -7 | nt | GALK confirm=-7%;Redox cycling=-1%;HEK293 viability=3%
O=C(C(=O)N1CCN(C(=O)c2ccco2)CC1)c1cc2ccccc2o1 | nt | nt | 1% | nt | nt | -21 | nt
COc1ccc(-c2cn3cccnc3n2)cc1NC(=O)Nc1ccc(Cl)cc1 | -2% | 2% | nt | 6% | -9%[60.1 µM] | nt | nt
NS(=O)(=O)c1ccc(-c2ccc(/C=N/Nc3ccc(C(=O)O)cc3)o2)cc1 | -16% | 50µM* | -11% | 28µM* | ? | ? | ?
O=C1/C(=C\c2ccc(Br)cc2)SC(=S)N1NS(=O)(=O)c1ccccc1 | 68% | 30% | ? | 50µM* | -16% | -56* | ?
Cc1nn(CC(=O)NCCCc2ccccc2)c(=O)c2cccn12 | 4% | 12% | 0% | -9% | 5% | -2 | nt
CCC(CNc1cc(OC)cc2cccnc12)NC1CCCCC1 (stereo not drawn) | ? | ? | 3% | -8% | -26% | -7 | nt | GALK confirm=9.4µM*;Redox cycling=3.8µM*;HEK293 viability=-19%
CC(=O)Nc1c(O)nc(SCC(=O)Nc2nnc(SCc3ccccc3)s2)[nH]c1=O | -24% | 25µM* | -4%[11.6 µM] | 35µM* | ? | ? | ?
O=C(COc1ccccc1/C=C\c1[nH]c(=O)[nH]c(=O)c1[N+](=O)[O-])Nc1ccccc1 | 9% | 20µM* | -6%[11.6 µM] | 22µM* | -18% | -69* | 76* | GALK confirm=38µM*;Redox cycling=-11%;HEK293 viability=-5%
O=S(=O)(c1ccc(Br)cc1)N1CCN(c2nc(-c3cccs3)nc3ccccc23)CC1 | nt | 10% | nt | nt | -11% | nt | nt
Cc1ccc(S(=O)(=O)NC(=O)c2ccc(-c3ccc(C)c4ccccc34)o2)cc1 | ? | ? | ? | 32µM* | ? | ? | ?
CC1=C(c2ccc(C)c(C)c2)S(=O)(=O)N=C1N1CCC(C(=O)N2CCCCC2)CC1 | 15% | -13% | nt | nt | -20% | nt | nt
CC[n+]1c(/C=C/c2ccc(OC)c(OC)c2)ccc2ccccc21 | ? | -1% | -2% | -2% | -9% | -4 | nt
O=C(O)c1ccc(/C=C/c2nc3sc4c(c3c(=O)[nH]2)CCC4)cc1 | -11% | 14µM* | -36% | 22µM* | ? | 1 | ?
Cc1ccc(O)c(-c2cc(C(=O)Nc3ccc(S(=O)(=O)N4CC(C)OC(C)C4)cc3)[nH]n2)c1 (stereo not drawn) | -6% | -6% | -6% | -3% | -9% | nt | nt
COc1ccc2[nH]c(O)c(N=NC(=O)c3ccc(NS(=O)(=O)c4cccs4)cc3)c2c1 | nt | 40µM* | ? | 3.5µM* | 79µM* | -88* | 38* | Pol kappa inh-2=17*
COc1cccc(CNC(=O)C(C)n2c(=O)cc(-c3ccccc3)c3c(C)nn(C)c32)c1 (stereo not drawn) | -21% | -2% | nt | -9% | -24% | nt | nt
Cc1ccc(S(=O)(=O)NCCc2nnc3ccc(SCc4ccc(F)cc4)nn23)cc1 | 5% | 15% | nt | -10% | -13% | nt | nt
CN(C)c1cccc(C(=O)OCC(=O)Nc2nccs2)c1 | 23% | ? | -28%[57.1 µM] | ? | -15% | ? | ?
Cc1ccc(-c2ccc(/C=N\NC(=O)c3cc4c(ccc5ccccc54)o3)o2)cc1[N+](=O)[O-] | ? | 1% | -16% | ? | 0% | ? | nt
COc1ccc(-c2nn(CCC(=O)O)cc2/C=C2\SC(N)=NC2=O)cc1OC | -1% | -21% | -5%[11.6 µM] | 10µM* | ? | -10 | 43*
Cc1cccc(Nc2ccccc2C(=O)OCC(=O)NCc2ccco2)c1C | 1% | ? | -19%[57.1 µM] | 79µM* | -9% | nt | ?
SMILES | Pol beta inh | POLI inh | WRN helicase inh | Pol eta inh-1 | Pol kappa inh-1 | PI5P4Ka inh | Pol eta inh-2 | others
O=C(CCNS(=O)(=O)c1ccc(Br)cc1)NCCc1ccccc1 | 60% | 12% | 0% | -7% | 1% | 3 | nt
COC(=O)c1ccc(NC(=O)CSc2ccccc2)cc1 | 18% | -2% | -16% | -16% | -10% | -12 | nt
Cc1cc(N)n(-c2ccc(Oc3ccccc3)c(S(=O)(=O)O)c2)n1 | 14µM* | ? | -36% | 18µM* | ? | -4 | nt | Pol kappa inh-2=?
Cc1ccccc1OCC(=O)OCC(=O)Nc1ncc(Cl)c(C)c1Cl | nt | ? | -11%[11.6 µM] | 28µM* | ? | -19 | ? | Pol kappa inh-2=?
O=C(CC(c1cccs1)N1Cc2ccccc2C1=O)Nc1ccc(F)cc1 (stereo not drawn) | -11% | 15% | nt | -10% | 4% | nt | nt
C=C1CC[C@@H]2[C@](C)(CCC[C@@]2(C)/C=C/[C@@H](O)C(C)(C)O)[C@H]1CC(=O)NCCS(=O)(=O)O | nt | -10% | -11% | 18µM* | ? | 6 | ?
O=C(O)c1cccc(Cn2c(Cl)c(/C=N/Nc3ccccc3)sc2=O)c1 | -4% | ? | -15%[11.6 µM] | 45µM* | ? | -64* | ?
COc1cc(OC)cc(C(=O)N[C@H](C(=O)Nc2cccc(S(=O)(=O)N3CCCC3)c2)C(C)C)c1 | ? | 71% | -14% | -18% | -12% | -5 | nt
